Shown are actives, neighbours in structure and some others; about 2.4% of the full set was active somewhere.
D2 ag-1: agonists of human D2 dopamine receptor (beta-arrestin); AID 624465; DiscoveRx PathHunter D2 beta-arrestin, luminescence, 90 min; 100% = 57 uM dopamine signal; P14416; actives 0.084% (n = 360,000); activation, % (no concentration beside the values); in the data active = activation above about 40%; inconclusive = between about 15% and that limit
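Agonist mode: compounds alone added to overnight-plated D2 PathHunter cells for 90 min at 37 C, with 57 uM final dopamine (EC100) defining full response. Beta-arrestin recruitment detected by chemiluminescent reagent, read after 1 h at ambient temperature.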
D2 PAM-1: potentiates the human D2 dopamine receptor allosterically | DiscoveRx D2 beta-arrestin cells, luminescence, 90 min; 100% = 57 uM dopamine signal | actives 0.23% (n = 360,000) | AID 624464 | potentiation, % (concentration not given with the values) | P14416; in the data active = potentiation above about 50%; inconclusive = mostly about 30% to 49%
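D2 cells co-treated with compound plus 50 nM dopamine (EC20) for 90 min at 37 deg C to detect potentiation. Beta-arrestin recruitment was read as enzyme-fragment luminescence after 1 h at ambient temperature. Full response was set by 57 uM dopamine.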
D2 antagonist: D2 dopamine receptor (human) antagonism. HEK293 TREx D2 cells, calcium flux, dopamine EC80. inhibition, % at 10 µM. actives 2% (n = 340,000). AID 485344; in the data active = inhibition above about 30%; inactive = below that, where a call was filed
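Tetracycline-induced HEK293 TREx cells expressing D2 receptor forced-coupled to calcium signalling, loaded with no-wash calcium dye. Compounds added and calcium flux read 180 s, then dopamine added at EC80 and read a further 180 s.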
D2 PAM-2: positively modulates the human D2 dopamine receptor allosterically; P14416; HEK293 T-REx D2, calcium flux, EC20 dopamine potentiation; potentiation, % at 10 µM; actives 0.34% (n = 340,000); AID 485347;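 active = potentiation over 3 SD above the plate norm, cut at about 30% in these data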
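Cells plated with tetracycline inducer and held overnight at 30 C; calcium dye loaded 30–90 min at room temperature; baseline taken, compound added and read 180 s; EC20 dopamine then added and read 180 s.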
D2 ag-2: agonists of human D2 dopamine receptor; P14416; HEK293 T-REx D2 cells, calcium flux agonist mode; activation, % at 2 µM; actives 0.53% (n = 340,000); AID 485358;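 active = activation over 3 SD above normal in the single-dose calcium agonist read, cut at about 30% in these data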
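Agonism scored from kinetic calcium signal (1 read/sec, 180 s) following compound pin transfer, after a 10 s baseline. Cells: HEK293 Trex line expressing inducible D2 receptor coupled to calcium, dye-loaded after overnight culture at 30 C.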
D3 ag: activates human D3 dopamine receptor beta-arrestin recruitment; AID 720506; Potency, µM (doses to about 76.9 µM), usual class: activators; actives 4% (n = 2,300); shares compounds with D2 ag-2; DiscoveRx D3 beta-arrestin cells, luminescence, 90 min; also: nearly all actives have a fitted effect of over 70% in size
Target sequence (P35462 whole entry, looked up): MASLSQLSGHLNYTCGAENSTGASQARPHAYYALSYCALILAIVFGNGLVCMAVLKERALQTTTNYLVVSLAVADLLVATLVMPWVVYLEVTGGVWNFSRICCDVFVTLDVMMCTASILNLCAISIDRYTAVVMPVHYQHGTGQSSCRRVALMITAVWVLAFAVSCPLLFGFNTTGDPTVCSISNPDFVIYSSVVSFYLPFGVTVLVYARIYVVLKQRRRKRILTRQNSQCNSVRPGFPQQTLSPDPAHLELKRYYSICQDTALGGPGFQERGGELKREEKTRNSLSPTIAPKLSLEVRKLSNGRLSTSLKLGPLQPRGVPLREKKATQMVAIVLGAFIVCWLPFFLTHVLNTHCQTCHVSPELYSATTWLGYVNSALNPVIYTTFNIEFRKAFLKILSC
D2 ag-3: counter-screen for D3 agonists: human D2 dopamine receptor agonism. shares compounds with D2 ag-2. DiscoveRx PathHunter D2 beta-arrestin, luminescence, 90 min; response scale: percent relative to full dopamine signal. Potency, µM (top dose mostly 76.9 µM), hits mostly activators. actives 5.9% (n = 2,300); also: nearly all actives have a fitted effect of over 70% in size
Large screens that a line does not name were inactive (follow-up assays come after a bar, where shown); ! = not confirmed by another sample. Unless noted, calls follow the shape of the dose curve; as a rule, active = well fitted activation curve with a large enough effect; inconclusive = small, poorly fitted or top-dose-only effect; inactive = flat fitted curve, though single readings scatter.

COc1cccc(C(C)NC(=O)Nc2ccccc2Cl)c1 (stereo unspecified)	none | D3 ag inactive | D2 ag-3 inactive
COc1ccc(OC)c(NC(=O)c2ccc(OCC(=O)N3CCOCC3)c(OC)c2)c1	none
OC(CN1CCOCC1)CN1CCOCC1	none
O=C(c1ccc2c(c1)N(Cc1ccc(F)cc1)C(=O)c1ccccc1S2(=O)=O)N1CCCC1	none (no result: D2 ag-1, D2 PAM-1, D2 antagonist)
O=C(c1ccc(C(F)(F)F)cc1)C1CCCN(Cc2cccn2-c2ncccn2)C1 (stereo unspecified)	none
CC(C)(C)c1ccc(C(=O)Nc2ccc(-c3nc4ccccc4o3)c(O)c2)cc1	none (no result: D2 ag-1, D2 PAM-1, D2 antagonist)
CC(=O)NC(c1cc(Cl)c2cccnc2c1O)C1CC1 (stereo unspecified)	none (no result: D2 ag-1, D2 PAM-1) | D3 ag inactive | D2 ag-3 inactive
CCCCCN1C(=O)/C(=C/c2c(N3CCc4ccccc4C3)nc3ccccn3c2=O)SC1=S	none (no result: D2 antagonist, D2 PAM-2, D2 ag-2)
O=C(O)CC1Sc2ccccc2NC1=O (stereo unspecified)	D2 ag-2 51 | D3 ag inactive | D2 ag-3 inactive
COc1ccc(C(CNC(=O)C(C)(C)Oc2ccc(Cl)cc2)N2CCCC2)cc1 (stereo unspecified)	D2 antagonist 97
COc1ccccc1C(=O)NC1CC2CCCC(C1)N2Cc1ccccc1 (stereo unspecified)	none (no result: D2 antagonist, D2 PAM-2, D2 ag-2)
COc1ccc(CN2CCN(Cc3cc4ccccc4o3)CC2CCO)cc1C (stereo unspecified)	D2 ag-1 inconclusive, D2 ag-2 66 | D3 ag inactive | D2 ag-3 inactive
CCCCn1cc2c(c1-c1ccc(Br)cc1)c(=O)n(C)c(=O)n2C	none (no result: D2 ag-1, D2 PAM-1, D2 antagonist)
CCc1ccc(CN(Cc2cn[nH]c2-c2ccc(OC)cc2)C(=O)Nc2ccc(Br)cc2)cc1	none (no result: D2 ag-1, D2 PAM-1, D2 antagonist)
O=C(CCC1CCCC1)N1CCC(N2CCN(c3ccccc3)CC2)CC1	D2 antagonist 77, D2 ag-2 53 | D3 ag inactive | D2 ag-3 inactive
O=C1C=C(c2cc3ccccc3s2)C[C@@H](c2ccc(Cl)cc2)C1	none (no result: D2 antagonist, D2 PAM-2, D2 ag-2)
CCc1ccc(NC(=O)Cn2c(=O)n(Cc3nc(-c4ccccc4)no3)c(=O)c3cc4c(cc32)OCO4)cc1	none (no result: D2 ag-1, D2 PAM-1, D2 antagonist)
COc1ccc(S(=O)(=O)Nc2nc3ccccc3s2)cc1OC	none
N#Cc1ccsc1NC(=O)CN1CCN(c2ccccn2)CC1	D2 ag-1 inconclusive, D2 antagonist 30.8, D2 ag-2 40.9 | D3 ag inconclusive | D2 ag-3 inconclusive
CC12C(=O)N(c3cccc4cccnc34)C(=O)C1C1C=CC2C1 (stereo unspecified)	none
COC(=O)[C@@]1(Cc2ccc(OC)cc2)[C@@H]2C(=CC(=O)[C@H]2CC(=O)C(=O)N(C)C)CN1C(=O)c1ccccc1	none
O=C(NCC(O)COc1ccc([N+](=O)[O-])cc1)Nc1ccccc1 (stereo unspecified)	none
NC(=S)N/N=C/c1cccc(O)c1O	none
COc1cc(-c2nnc(NC(=O)CCS(=O)(=O)c3ccccc3)o2)cc(OC)c1OC	D2 antagonist 41.2 | D3 ag inactive | D2 ag-3 inactive
O=C(CN1CCN(C(=O)c2ccco2)CC1)Nc1ccc(Cl)c(S(=O)(=O)N2CCOCC2)c1	D2 ag-2 45.1 | D3 ag inconclusive | D2 ag-3 inactive
COc1ccc(CCC(=O)OCC(=O)N2CCN(S(=O)(=O)c3ccc(C)cc3C)CC2)cc1	none | D3 ag inactive | D2 ag-3 inactive
COc1ccccc1N1CCN(C2CCN(C(=O)COc3ccccc3)CC2)CC1	D2 antagonist 89.8
COc1ccc(OCc2cc(C(=O)NC3CCc4ccccc43)no2)c(Cl)c1 (stereo unspecified)	D2 ag-2 58.5 | D3 ag inactive | D2 ag-3 inactive
Nc1[nH]n2c(=O)c3c(nc2c1N=Nc1ccc(Cl)cc1)CCCC3	none
CC(=O)N(c1ccc2oc(=O)sc2c1)S(=O)(=O)c1ccccc1	D2 PAM-1 inconclusive
Cc1cc(/C=C(\C#N)C(N)=O)c(C)n1-c1ccc(N2CCOCC2)c([N+](=O)[O-])c1	D2 ag-2 55.2 | D3 ag inactive | D2 ag-3 inactive
Cc1ccc2c(c1)C(O)(CC(=O)/C=C/C=C/c1ccccc1)C(=O)N2 (stereo unspecified)	D2 antagonist 45.3, D2 ag-2 48.1 | D3 ag inactive | D2 ag-3 inactive
O=C(CN1CCN(C(=O)c2ccco2)CC1)Nc1ccc2c(c1)OCCO2	D2 ag-1 inconclusive, D2 antagonist 53.5, D2 ag-2 61.3 | D3 ag inactive | D2 ag-3 inactive
O=C(NCc1nnnn1-c1ccc(Cl)cc1)C(=O)c1c[nH]c2ccccc12	none (no result: D2 antagonist, D2 PAM-2, D2 ag-2)
CCOc1ccccc1NC(=O)CSc1nc2c(oc3ccccc32)c(=O)n1C(C)C	none (no result: D2 ag-1, D2 PAM-1, D2 antagonist)
CC12CCC(C(=O)N(CCCCN3CCN(c4ccccn4)CC3)C1=O)C2(C)C (stereo unspecified)	D2 ag-1 73, D2 PAM-1 57, D2 antagonist 84, D2 ag-2 73 | D3 ag inconclusive | D2 ag-3 0.071µM
COc1ccccc1N1CCN(C2CCCN(Cc3c(F)cccc3F)C2)CC1 (stereo unspecified)	D2 antagonist 53
COc1ccc2c(Sc3ccccc3)c(C(=O)N3CCC(C)CC3)[nH]c2c1	none (no result: D2 ag-1, D2 PAM-1, D2 antagonist)
CCN(CC)S(=O)(=O)c1ccc(OC)c(NC(=O)c2cc([N+](=O)[O-])ccc2N2CCOCC2)c1	none (no result: D2 antagonist, D2 PAM-2, D2 ag-2)
COc1ccccc1N1CCN(Cc2ccsc2)CC1	D2 antagonist 104, D2 ag-2 56 | D3 ag inactive | D2 ag-3 inactive
CC12CCC(=O)N1C(C(=O)N1CCN(c3ccccc3)CC1)CS2 (stereo unspecified)	none
COc1ccc(-c2oc3ncn4nc(-c5cccc(C)c5)nc4c3c2-c2ccc(OC)cc2)cc1	none (no result: D2 ag-1, D2 PAM-1, D2 antagonist, D2 PAM-2)
Cc1nn(C)c(C)c1CCC(=O)NC1CC(C)(C)Cc2c1cnn2-c1ccccc1 (stereo unspecified)	none
N/C(=N\OC(=O)c1ccc([N+](=O)[O-])cc1Cl)c1ccccn1	D2 ag-1 inconclusive
COc1ccc(C(=O)c2oc3ccccc3c2NC(=O)COc2c(C)cc(C)cc2C)cc1	none (no result: D2 ag-1, D2 PAM-1, D2 antagonist)
O=c1ccn(CCc2c[nH]c3ccccc23)c2c1CCCC2	D2 ag-2 43 | D3 ag inactive | D2 ag-3 inactive

Screening data as filed in PubChem BioAssay.
